{"source": "PubChem BioAssay AID1962", "about": "(The Scripps Research Institute Molecular Screening Center, 2009)", "note": "Screen size: about 300,000 compounds; about 2,500 (0.83%) were called active. The sample holds actives, similar compounds and a random draw of the others, so the mix is not that of the screen. Unmarked numbers belong to inactive results.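 Rule for the calls: active = inhibition above the mean of all tested compounds plus 3 SD, set per screening campaign (cut at about 24% in these data); inactive = the rest.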", "data": [{"system": "tRNA 2'-phosphotransferase TPT1 (Candida albicans SC5314)", "test": "Candida albicans TPT1 enzyme inhibitors, primary screen, biochemical, fluorescence polarization (AID 1962);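 note: plate controls were DMSO alone for no effect and ferristatin control at 100 nM for full effect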", "details": "recombinant caTPT1, FP RNA substrate dephosphorylation; at 5 µM; stronger effect = higher value", "values": [{"smiles": "O=C(COC(=O)c1cnccn1)Nc1cccc2ccccc12", "inhibition": "-2.21%"}, {"smiles": "CCOc1cc(-c2noc(CCCC(=O)NC3CCCCC3)n2)ccc1OC", "inhibition": "3.27%"}, {"smiles": "Cn1cc[n+](C)c1COc1ccc(C=O)cc1", "inhibition": "-0.82%"}, {"smiles": "CCOc1ccc2nc(/N=C/c3nc(-c4ccccc4)oc3O)sc2c1", "inhibition": "46.7% (active)"}, {"smiles": "O=C1OC(/C=C/c2ccccc2)=NC/1=C/c1ccco1", "inhibition": "1.61%"}, {"smiles": "CCOC(=O)c1c(NC(=S)Nc2ccccc2)sc2c1CCN(C)C2", "inhibition": "53.5% (active)"}, {"smiles": "CCCNC(=S)N1CCC(NC(=O)c2ccc(OC)cc2)CC1", "inhibition": "3.14%"}, {"smiles": "O=C(N/N=C/c1ccc([N+](=O)[O-])cc1)c1c[nH]c2ccccc12", "inhibition": "1.12%"}, {"smiles": "COc1ccc(Nc2ccc([N+](=O)[O-])cn2)cn1", "inhibition": "-14.7%"}, {"smiles": "Nc1c(C(=O)c2cccs2)sc2nsc(SCCN3CCCCC3)c12", "inhibition": "68.2% (active)"}, {"smiles": "C/[N+]([O-])=C\\c1ccc([N+](=O)[O-])o1", "inhibition": "-5.74%"}, {"smiles": "COCCNC(=O)C1CCN(C(=O)C2CC(=O)N(c3ccc(C)cc3)C2)CC1", "note": "(stereo unspecified)", "inhibition": "1.54%"}, {"smiles": "N#C/C(C(=O)N1CCOCC1)=C1/SC(Cc2ccc(F)cc2)C(=O)N1c1ccccc1", "note": "(stereo unspecified)", "inhibition": "19.8%"}, {"smiles": "NS(=O)(=O)c1ccc(-c2ccc(/C=C3\\SC(=O)NC3=O)o2)cc1", "inhibition": "0.01%"}, {"smiles": "CCOc1ccc2nc(N(CCCN(C)C)C(=O)c3ccc(C(=O)c4ccccc4)cc3)sc2c1", "inhibition": "-1.89%"}, {"smiles": "CN1/C(=C\\C=C2\\N=C(c3ccc(F)cc3)OC2=O)C(C)(C)c2ccccc21", "inhibition": "110% (active)"}, {"smiles": "COc1ccc(-c2nn(-c3ccccc3)cc2/C=C2/SC(=S)N(CCCC(=O)O)C2=O)c(C)c1", "inhibition": "1.54%"}, {"smiles": "Cc1ccc(-n2c(C)cc(/C=N/Nc3ccc([N+](=O)[O-])cn3)c2C)c(C)c1", "inhibition": "66.7% (active)"}, {"smiles": "CC(C)NS(=O)(=O)c1ccc(NC(=O)c2cccnc2)cc1", "inhibition": "6.23%"}, {"smiles": "CN(C)Cc1c(C(=O)N/N=C/c2ccccc2OCc2ccc(F)cc2)nnn1-c1nonc1N", "inhibition": "2.3%"}, {"smiles": "CN(c1ccc(OCC(=O)OCC(=O)Nc2cccc([N+](=O)[O-])c2)cc1)S(=O)(=O)c1ccc(F)cc1", "inhibition": "-1.05%"}, {"smiles": "CNc1nc2c(C)cccn2c(=O)c1C=Nc1ccc(OC)cc1", "inhibition": "1.1%"}, {"smiles": "CC(C)CCN1CCN=C1N(C)C", "inhibition": "0.11%"}, {"smiles": "CCOc1ccc2c(=O)c(-c3ccc4c(c3)OCCCO4)c(C)oc2c1", "inhibition": "2.18%"}, {"smiles": "O=C(Nc1ccc(S(=O)(=O)Nc2nccs2)cc1)c1cc(-c2ccncc2)nc2ccccc12", "inhibition": "42.7% (active)"}, {"smiles": "Cc1cc(C)c(/C=C2\\C(=O)Nc3ccccc32)[nH]1", "inhibition": "101% (active)"}, {"smiles": "OCC[C@H]1C[C@@H](O)[C@H](O)[C@@]2(OCCc3ccccc32)O1", "inhibition": "0.6%"}, {"smiles": "CCN1/C(=C/c2ccc3ccc(C)cc3[n+]2CC)Sc2ccccc21", "inhibition": "49.5% (active)"}, {"smiles": "Cc1ccc(C(=O)N2CCN(C(=O)N3CCOCC3)CC2)cc1", "inhibition": "-1.08%"}, {"smiles": "O=C(CN1C(=O)c2ccccc2C1=O)NCc1ccc(C(=O)O)cc1", "inhibition": "36.6% (active)"}, {"smiles": "Cc1sc2nc(CSCC(=O)Nc3c(Cl)cccc3Cl)[nH]c(=O)c2c1C", "inhibition": "17.1%"}, {"smiles": "CCCC1C(=O)N2C(N(C)C)=Nc3ccc(C)cc3N2C1=O", "note": "(stereo unspecified)", "inhibition": "2.58%"}, {"smiles": "COc1cccc(OC)c1C(=O)Nc1ccc2c(c1)n(C)c(=O)n2C", "inhibition": "-1.47%"}, {"smiles": "C#CCOCCOCCOCCNc1nc(N2CCN(C(=O)Cn3cc(CCCCN)nn3)CC2)nc(N2CCN(C(=O)[C@H](CCCCN)n3cc(CCC(=O)O)nn3)CC2)n1", "inhibition": "-1.83%"}, {"smiles": "CCOC(=O)CNC(=O)/C(=C\\c1ccc(F)cc1)NC(=O)c1ccccc1", "inhibition": "-8.38%"}, {"smiles": "NS(=O)(=O)c1ccc(CNC(=O)c2cnccn2)cc1", "inhibition": "-3.97%"}, {"smiles": "CCN(CC)CCNc1nc(-c2ccc(OC(F)F)cc2)c(C)s1", "inhibition": "-0.49%"}, {"smiles": "NC(=O)NCCCC(=O)O", "inhibition": "-0.59%"}, {"smiles": "Cc1ccc(S(=O)(=O)N2CCN=C2SCc2c(F)cccc2Cl)cc1", "inhibition": "-3.87%"}, {"smiles": "COc1ccc(CC2c3cc(OC)c(OC)cc3CC[N+]2(C)CCC(=O)OCCCCCOC(=O)CC[N+]2(C)CCc3cc(OC)c(OC)cc3C2Cc2ccc(OC)c(OC)c2)cc1OC", "note": "(stereo unspecified)", "inhibition": "0%"}, {"smiles": "CC(C)NC(=O)c1ccc(Cl)cc1Cl", "inhibition": "-0.44%"}, {"smiles": "CCN1/C(=C\\c2ccc3ccccc3[n+]2CC)Sc2cc(C)ccc21", "inhibition": "68.7% (active)"}, {"smiles": "COc1ccc(Br)cc1/C=N/n1c(C)nnc1C", "inhibition": "-0.28%"}, {"smiles": "O=C1NN(c2ccccc2)C(=O)/C1=C/c1ccc(-c2cccc(C(=O)O)c2)o1", "inhibition": "-6.86%"}, {"smiles": "Cc1[nH]c(C)c(S(=O)(=O)N2CCN(c3cccc(C(F)(F)F)c3)CC2)c1C(=O)N1CCCCC1", "inhibition": "-0.13%"}, {"smiles": "COc1cccc(C2CC(c3cccs3)=NN2C(=O)CSC2=NCCS2)c1OC", "note": "(stereo unspecified)", "inhibition": "-2.93%"}, {"smiles": "O=S(=O)(c1ccc(F)cc1)N1CCN(C(=S)NCc2ccco2)CC1", "inhibition": "1.64%"}, {"smiles": "CN1CCCN(C(=O)C2CCCCC2)CC1", "inhibition": "1.49%"}, {"smiles": "O=[N+]([O-])c1cccc(/C=N/Nc2ncc(Br)cn2)c1", "inhibition": "0.84%"}, {"smiles": "CCCCCCCCn1c2c(c(=N)c3c1CCC3)CCCC2", "inhibition": "-2.44%"}, {"smiles": "Cc1ccc(C)c2[nH]c(=O)c(CCNC(=O)c3cccs3)cc12", "inhibition": "-3.33%"}, {"smiles": "CCC1CCCCN1C(=S)Nc1ccc(C(C)=O)cc1", "note": "(stereo unspecified)", "inhibition": "-0.24%"}, {"smiles": "CCOC(=O)c1oc2c(CN3CCN(CCO)CC3)c(O)c(CC)cc2c(=O)c1-c1nc2ccccc2s1", "inhibition": "-0.54%"}, {"smiles": "COc1ccc(/C=N/NC(=O)c2cc(-c3cccc(C)c3)nc3ccccc23)cc1O", "inhibition": "-4.75%"}, {"smiles": "N#CCc1ccc(NC(=O)c2ccccc2C(=O)Nc2ccc(CC#N)cc2)cc1", "inhibition": "-2.77%"}, {"smiles": "COC(=O)c1ccc(/C=N/N2C(C)CCCC2C)cc1", "note": "(stereo unspecified)", "inhibition": "0.75%"}]}]}
